Reference: PubChem BioAssay (NCATS)
Results filed as inconclusive are left out. Active and inactive are the calls of the source. Calls follow the shape of the dose curve; as a rule, active = well fitted inhibition curve with a large enough effect; inconclusive = small, poorly fitted or top-dose-only effect; inactive = no such curve, though single readings can be large or run the other way.

What follows are compounds tested against Rap guanine nucleotide exchange factor 3 (Homo sapiens) (UniProt O95398) (assay: Counterscreen qHTS for antagonist of cAMP-regulated guanine nucleotide exchange factor 3 (EPAC1) (AID 1645888; also: % of control where 0% means no effect)). Settings: Rap1B-BODIPY-GDP nucleotide exchange, fluorescence; series mostly up to 154 µM; activity change, negative = inhibition: at the top concentration.
Excerpt: Assay Provider (PI): Xiaodong Cheng Ph.D. The University of Texas Medical Branch, […], TX MLPCN Grant: NS066510 In multi-cellular eukaryotic organisms, the effects of cAMP are transduced by two ubiquitously-expressed intracellular cAMP receptors, the classic protein kinase A/cAMP-dependent protein kinase (PKA/cAPK) and the more recently discovered exchange protein directly activated by cAMP/cAMP-regulated guanine nucleotide exchange factor (EPAC/cAMP-GEF). Both PKA and EPAC are ubiquitously expressed in all tissues, and an increase in intracellular cAMP levels will lead to the activation of both PKA and EPAC. Therefore, careful dissections of the individual role and relative contribution of EPAC and PKA within the overall cAMP signaling in various model systems are critical for further elucidating the mechanism of cAMP signaling. To date no EPAC-specific antagonists and agonist, as well as isoform-specific agonists have been reported, and developing EPAC-specific pharmacological probes to determine the physiological functions that EPAC play in the overall cAMP-mediated signaling remains a major challenge within the research field. Furthermore, identified regulators of EPAC may lead to new mechanism-based therapeutic strategies specifically targeting the EPAC / cAMP-signaling components as EPAC has been implicated to play important roles in major human pathological conditions such as diabetes, heart disease, and cancer. This qHTS will be used to screen the Molecular Libraries Small Molecule Repository (MLSMR) as a concentration-titration series using the NCGC unique quantitative screening (qHTS) platform to find activators for EPAC1. In addition, this assay will also be used as a counterscreen for the EPAC2 qHTS. This fluorescent based assay is developed and validated for EPAC1 that measures exchange using EPAC effector Rap1 complex with BODIPY-GDP, a GDP analog with a tethered fluorophores. Activators are identified by monitoring the change in fluorescence signal as the exchanged free BODIPY-GDP has a reduced fluorescence compared to Rap1-bound BODIPY-GDP. Increase in signal (activation) is the desired outcome for the EPAC1 agonist while no activity in this assay is desired for the EPAC2 agonist counterscreen. Reference: [1] de Rooij, J., Zwartkruis, F. J., Verheijen, M. H., Cool, R. H., Nijman, S. M., Wittinghofer, A., and Bos, J.L. (1998) Nature 396, 474-477. Kawasaki, H., Springett, G. M., Mochizuki, N., Toki, S., Nakaya, M., Matsuda, M., Housman, D. E., and Graybiel, A. M. (1998) Science 282, 2275-2279.
EPAC1 Counterscreen PROTOCOL TABLE SEQUENCE No. (e.g., 1, 2, 3, etc.); […] (e.g., Cells, Incubation, Reagent, etc.); VALUE and DESCRIPTION. 1. Reagent. 3 uL. [1x] 250 nM Rap1B-BODIPY-GDP, and 50 uM GDP. 2a. Compound. 23 nL. Control 6,572 uM cAMP (working concentration). 2b, 2c. Compound. 23 nL. Control activator and inhibitor; 234 - 30,000 uM cAMP and 16.4 - 10,000 uM. 2d. Compound. 46 nL. MLSMR follow-up library; 0.64 - 10,000 uM. 3. Time. 15 sec, 1000rpm. Centrifuge. 4. Time. 5 min. Incubation at room temperature. 5. Detector. Fluorescence. (Read 1), Ex/Em = 480 nm / 540 nm. 6. Time. 30 min. Incubation at room temperature. 7. Detector. Fluorescence. (Read 2), Ex/Em = 480 nm/ 540 nm. 8. Reagent. 1uL. Dispense either [4x] 10 uM cAMP or buffer. 9. Time. 15 sec, 1000 rpm. Centrifuge. 10. Time. 5 min. Incubation at room temperature. 11. Detector. Fluorescence. (Read 3), Ex/Em = 480 nm / 540 nm. 12. Time. 30 min. Incubation at room temperature. 13. Detector. Fluorescence. (Read 4), Ex/Em = 480 nm / 540 nm. NOTES (numbers refer to Sequence numbers above; values are from representative experiments) 1. Medium-binding black solid-bottom Greiner plates (789176-F). Dispense 3 uL of [1x] 250 nM Rap1B-BODIPY-GDP, and 50 uM GDP into columns 1 to 48. 2a. Control compound cAMP (6,572 uM, column 3, rows 1 to 32) single pin-transferred for a [final] of 50 uM. 2b. […]

Chain of Rap guanine nucleotide exchange factor 3 (Homo sapiens) (O95398 whole entry, looked up): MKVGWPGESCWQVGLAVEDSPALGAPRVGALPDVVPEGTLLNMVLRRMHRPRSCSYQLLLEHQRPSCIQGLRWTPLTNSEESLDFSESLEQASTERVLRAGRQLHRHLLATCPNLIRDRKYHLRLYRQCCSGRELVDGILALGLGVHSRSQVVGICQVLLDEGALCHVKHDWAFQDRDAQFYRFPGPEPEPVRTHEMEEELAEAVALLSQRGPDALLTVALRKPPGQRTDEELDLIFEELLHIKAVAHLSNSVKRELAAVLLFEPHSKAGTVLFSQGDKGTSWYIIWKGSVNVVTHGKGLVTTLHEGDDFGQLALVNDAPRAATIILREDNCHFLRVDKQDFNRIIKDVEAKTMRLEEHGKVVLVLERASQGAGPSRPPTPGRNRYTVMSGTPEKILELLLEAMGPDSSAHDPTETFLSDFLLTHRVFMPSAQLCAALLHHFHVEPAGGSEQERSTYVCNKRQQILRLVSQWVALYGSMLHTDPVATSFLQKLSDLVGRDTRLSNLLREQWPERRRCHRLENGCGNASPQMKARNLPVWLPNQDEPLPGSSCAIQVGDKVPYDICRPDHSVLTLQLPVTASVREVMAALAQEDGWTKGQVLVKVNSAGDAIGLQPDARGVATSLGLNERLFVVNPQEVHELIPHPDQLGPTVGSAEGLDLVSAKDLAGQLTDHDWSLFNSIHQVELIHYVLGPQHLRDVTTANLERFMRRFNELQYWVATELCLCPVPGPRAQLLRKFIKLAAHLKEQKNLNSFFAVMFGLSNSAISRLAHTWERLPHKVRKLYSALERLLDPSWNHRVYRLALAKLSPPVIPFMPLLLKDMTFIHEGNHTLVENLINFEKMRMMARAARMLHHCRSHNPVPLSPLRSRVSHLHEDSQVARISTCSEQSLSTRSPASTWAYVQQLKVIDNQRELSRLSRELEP

| SMILES | activity change, negative = inhibition |
| --- | --- |
| COc1ccc(S(=O)(=O)Nc2ccc(F)cc2)c(C)c1C | 35.5% (inactive) |
| COC(=O)NCc1c(C)nn(-c2ccccc2)c1-n1cccc1 | 15.7% (inactive) |
| C/C=C\C=C/C(=O)Nc1cccc(C2=NOC3(C2)C[C@H](C(N)=O)N(C(=O)c2ccc(OC)cc2)C3)c1 (stereo not given in full) | 28.3% (inactive) |
| Cc1cc(C(=O)CCC(=O)N2CCN(S(=O)(=O)c3ccccc3)CC2)c(C)s1 | -3.54% (inactive) |
| COc1ccc(N(C(=O)c2snc(C(N)=O)c2N)C(C(=O)NC2CCCC2)c2cccs2)cc1OC (stereo not given) | -13.1% (inactive) |
| Cc1ccc(S(=O)(=O)Oc2cccc(/C=N/Nc3ccc(C(=O)O)cc3)c2)cc1 | 7.61% (inactive) |
| CC(C)C(CCNC(=O)CC(Cc1ccccc1)c1ccco1)c1ccco1 (stereo not given) | 24.9% [at 30.8 µM] (inactive) |
| Oc1c(Br)cc(Br)cc1CNc1cccc2cccnc12 | 14.9% (inactive) |
| CC(C)N(Cc1ccccc1)C(=O)c1nc(-c2ccc(Cl)cc2)n2c1CCCCC2 | 0.694% (inactive) |
| CCc1noc(C)c1C(=O)Nc1nc2c(C)cc(C)cc2s1 | 1.59% (inactive) |
| CN(N=Nc1ccc([N+](=O)[O-])cc1)c1ccccc1 | -24.9% (inactive) |
| C[C@@H]1CC=C[C@H]2[C@H]1C(=O)N(Cc1ccccc1)[C@H]2c1ccc(C(F)(F)F)cc1 | -9.3% [at 30.8 µM] (inactive) |
| O=C(Nc1nc2ccccc2c(=O)s1)c1ccc(F)cc1Cl | -12.7% (inactive) |
| CCn1c(SCC(=O)N/N=C/C=C\c2ccco2)nc2ccccc21 | 16.1% (inactive) |
| COc1ccc(S(=O)(=O)N2CCCC2)c2ccccc12 | -10.4% [at 30.8 µM] (inactive) |
| Cc1ccc(O)c(-c2n[nH]c3c2C(c2ccccc2F)N(Cc2ccco2)C3=O)c1 (stereo not given) | -18.6% (inactive) |
| CN(C)c1ccc(C=C(C#N)C(=O)c2ccccc2)cc1Br | 9.51% (inactive) |
| CC(=O)NC(C)(c1ccccc1)c1nc(-c2cccc(C(F)(F)F)c2)cs1 (stereo not given) | -29.3% (inactive) |
| O=C(COc1cccc(OC(F)F)c1)Nc1ccc(SC(F)F)cc1 | 8.28% [at 30.8 µM] (inactive) |
| Cc1ccc(/C=C/C(=O)Nc2ccc([N+](=O)[O-])c(NC(=O)/C=C/c3ccc(C)o3)c2)o1 | 4.14% [at 30.8 µM] (inactive) |

| SMILES | activity change, negative = inhibition |
| --- | --- |
| COCCCNC(=O)C(C#N)c1nc2ccccc2nc1N1CCN(Cc2ccccc2)CC1 (stereo not given) | 22.9% (inactive) |
| O=C(O)c1sccc1SCc1ccc(Cl)c(Cl)c1 | 2.61% (inactive) |
| O=C1c2ccccc2S(=O)(=O)c2cc(N3CCC(C(=O)N4CCCCC4)CC3)ccc21 | 202% (inactive) |
| COC(=O)c1ccccc1C(=O)c1cccc2ccccc12 | 23% (inactive) |
| Cc1ccn2c(-c3csc(NCc4ccccc4)n3)c(C)nc2c1 | 32.5% (inactive) |
| COc1cc(/C=C(\C#N)c2nc3ccc(C)cc3[nH]2)ccc1OCc1ccc(C)cc1 | -8.62% (inactive) |
| COc1cccc2c1C(=O)c1c(O)c3c(c(O)c1C2=O)CC(O)(C(C)=O)CC3OC1CC(N(C)C)C(O)C(C)O1 (stereo not given) | 80.1% [at 30.8 µM] (inactive) |
| CCOC(=O)c1cc2c(ccn2C)n1Cc1ccccc1Cl | -7.56% (inactive) |
| CCN1CCc2c(sc(NC(=O)c3cc4ccccc4cc3OC)c2C(N)=O)C1 | -3.83% [at 30.8 µM] (inactive) |
| O=C(NCc1cccc(Cl)c1)c1ccc(S(=O)(=O)Nc2cccc(C(F)(F)F)c2)cc1 | -24.7% (inactive) |
| C=CC[C@@H](Cc1ccc(F)cc1)C(=O)OC[C@@H]1CCCN1C(=O)[C@@H](CC=C)CC(=O)N(CCO)Cc1ccccc1 | -25.9% (inactive) |
| Cc1ccc(C)c(CSc2nnc(C)n3c2cc2sccc23)c1 | 9.24% (inactive) |
| N#Cc1c(NC(=O)C2CC=CCC2C(=O)O)sc2c1CCCCCC2 (stereo not given) | -15.2% [at 30.8 µM] (inactive) |
| C/C(CC(=O)Nc1ccc(Cl)c(C(F)(F)F)c1)=N\NC(=O)c1cnccn1 | -16.8% (inactive) |
| COc1ccccc1C(=O)Nc1nnc(SCc2cc(=O)c3ccccc3[nH]2)s1 | 17.6% (inactive) |
| CC1=C(C(=O)OCc2ccccc2)C(c2ccc(Cl)cc2Cl)NC(=O)N1CCCCCC(=O)O (stereo not given) | 10.7% (inactive) |
| CN(CC(=O)Nc1ccc(F)cc1)C(=O)COc1ccc(C(=O)c2ccccc2)cc1 | -15.1% (inactive) |
| CCCCCCOC(=O)C(C#N)c1nc2ccccc2nc1N1CCCCC1 (stereo not given) | -17.9% (inactive) |
| Cc1cc(O)cc(C)c1NS(=O)(=O)c1ccc2ccccc2c1 | -0.202% (inactive) |
| O=C(Nc1ccccc1)C1=C(O)CC(c2ccc(Cl)cc2)N2CCN=C12 (stereo not given) | 1.26% (inactive) |
